Data: the supplement of paper PMC3334620
The full ranking holds about 33,000 sequences; the median of “E-score (-0.5 to 0.5)” is about -0.015, and the highest 2% start at about 0.3. The entries come from a sample that favours the highest values as a whole.

biological target: T1, Abf1 (UniProt P14164); test: PBM E-score (8-mer binding enrichment) (E-score (-0.5 to 0.5)); higher = stronger / more preferred TF binding; conditions: protein concentration: 200 nM; construct: GST-full length
T1 sequence: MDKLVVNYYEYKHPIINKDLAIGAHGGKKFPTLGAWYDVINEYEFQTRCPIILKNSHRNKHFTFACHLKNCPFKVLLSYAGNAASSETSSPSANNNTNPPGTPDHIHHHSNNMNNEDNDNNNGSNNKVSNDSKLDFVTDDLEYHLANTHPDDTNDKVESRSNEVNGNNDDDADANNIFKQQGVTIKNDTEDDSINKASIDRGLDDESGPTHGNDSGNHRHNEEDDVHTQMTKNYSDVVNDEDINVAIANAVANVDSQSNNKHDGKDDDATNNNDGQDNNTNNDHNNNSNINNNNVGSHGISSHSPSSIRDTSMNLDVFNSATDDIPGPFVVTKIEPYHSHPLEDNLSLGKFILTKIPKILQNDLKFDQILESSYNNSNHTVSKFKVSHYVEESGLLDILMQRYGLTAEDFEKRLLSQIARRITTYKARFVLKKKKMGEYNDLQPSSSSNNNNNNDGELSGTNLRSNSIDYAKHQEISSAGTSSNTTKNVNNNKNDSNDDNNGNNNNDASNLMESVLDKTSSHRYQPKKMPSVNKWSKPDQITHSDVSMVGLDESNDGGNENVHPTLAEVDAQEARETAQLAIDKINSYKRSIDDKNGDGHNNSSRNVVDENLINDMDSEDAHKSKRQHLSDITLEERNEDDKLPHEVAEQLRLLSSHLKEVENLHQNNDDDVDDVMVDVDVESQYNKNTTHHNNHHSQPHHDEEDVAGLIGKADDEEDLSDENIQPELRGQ
Summary of the method: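 Each ungapped eight-base word and its reverse complement, pooled, received an E-score from the Universal PBM Analysis Suite. Underlying scans, normalised with masliner, recorded fluorescent anti-GST bound to GST-tagged yeast transcription factors. These were applied at about 100-200 nM to universal all-10-mer Agilent arrays double-stranded by primer extension.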

| Sequence | PBM E-score |
| --- | --- |
| GTCGTCAC | 0.35 |
| GATGATCA | 0.329 |
| GGTAGCTA | -0.16 |
| ACGTAGAC | 0.0202 |
| AATATCGG | 0.187 |
| ACTCTGTG | -0.0599 |
| CCGTCATC | 0.128 |
| ACCGATAT | 0.0499 |
| CCGTAGAA | 0.298 |
| ATGATCAA | 0.273 |
| ACGTACGA | 0.335 |
| GGGCCGTA | 0.244 |
| AACGTGAG | 0.0297 |
| CGATTCAC | 0.192 |
| AGAGACCC | -0.221 |
| ACTAGAAA | -0.0186 |
| CTTACGAC | 0.103 |
| AGTCGTGC | 0.0998 |
| GTCGTTGA | 0.327 |
| CGACATTA | 0.317 |
| AGGGAGGA | -0.187 |
| GACGAACA | 0.253 |
| GACGAAAA | 0.337 |
| CGTATGAA | 0.426 |
| GTATAATA | 0.299 |

| Sequence | PBM E-score |
| --- | --- |
| CCGTACTA | 0.338 |
| AGTGATTC | 0.207 |
| GGATAATA | 0.173 |
| AACGGCAT | 0.226 |
| GTAGTGAC | 0.35 |
| CGTACTCA | 0.304 |
| AACCGATT | 0.0401 |
| GCGAACTA | -0.0767 |
| CAACAAAC | -0.112 |
| TACACCCA | -0.015 |
| GTCATTAA | 0.385 |
| ATCGCAGC | -0.0387 |
| AGCGTATG | -0.154 |
| GACGGGAA | 0.098 |
| CTAGATCA | 0.161 |
| CGCACCAA | -0.0891 |
| CAGATGAC | 0.058 |
| GTATGAGA | 0.145 |
| GGGTTACC | -0.0518 |
| CGATCACC | 0.0211 |
| AGTATTTC | 0.209 |
| ACGGACGA | 0.263 |
| AAATTGGC | -0.0692 |
| AGATATCG | 0.11 |
| TGGGATAA | -0.0897 |

| Sequence | PBM E-score |
| --- | --- |
| AGGCGTTC | -0.191 |
| GTACGAAA | 0.376 |
| ACAACGCA | -0.00182 |
| CAGAGTAG | -0.205 |
| ACTCCTGC | -0.173 |
| GCGTATGA | 0.0421 |
| CTCACTCA | 0.0709 |
| CTCATCAA | 0.192 |
| CGCGATTA | 0.0309 |
| AAATGATA | 0.409 |
| AAGGACCC | -0.134 |
| AGTACAAG | 0.0462 |
| ACGACGTG | 0.232 |
| ATTCGTAG | 0.191 |
| AAAGCTAG | -0.236 |
| CTGCACGA | 0.303 |
| CCCGTGCA | 0.0856 |
| CTCGTGCA | 0.124 |
| ACGCCAGA | -0.081 |
| CCTACGTA | -0.0223 |
| ATACGAAT | 0.275 |
| CAACGATA | 0.25 |
| ATGATGCC | 0.0807 |
| AGAAACCT | -0.237 |
| AATACGGT | 0.194 |

| Sequence | PBM E-score |
| --- | --- |
| AGACATTA | -0.0164 |
| AACCACAT | 0.182 |
| CATCAGAC | -0.02 |
| ACCGCTGC | -0.252 |
| ATGTCGGG | 0.0062 |
| CGTGTGAA | 0.311 |
| CTGATCAC | 0.294 |
| CAAGTGAC | 0.242 |
| ACTGAAGT | -0.0998 |
| CGGATGAA | 0.211 |
| CGTGACGA | 0.351 |
| CTATACGA | 0.327 |
| CTGTCACA | 0.138 |
| AACTGCTG | -0.0316 |
| GAGATCAA | 0.109 |
| AGCGTCAC | -0.00719 |
| CTGATGTA | -0.129 |
| CATGTCAG | 0.0449 |
| ATTATGCC | 0.0573 |
| GCAGGCAC | -0.145 |
| ATCGTGCG | 0.366 |
| TACTAATA | 0.0826 |
| TGGTACCA | -0.123 |
| TACAGCTA | -0.41 |
| GCAGACCC | -0.286 |

| Sequence | PBM E-score |
| --- | --- |
| CCAGGGTC | -0.217 |
| ACTCTTAA | -0.0406 |
| CACGATCA | 0.272 |
| CTCATTTA | 0.0543 |
| AAACCTGC | -0.168 |
| CGTGTAAC | 0.237 |
| TGTACGAA | 0.427 |
| CGATACCA | 0.018 |
| ACGAAACA | 0.245 |
| ATCACTAG | 0.357 |
| GAGTGCCA | -0.212 |
| GTATATGA | 0.12 |
| ACGAACCC | 0.0128 |
| AGTCGTTC | 0.212 |
| CGAGGTGA | 0.129 |
| GTTCTTCA | 0.117 |
| ACCTGCGT | -0.045 |
| AAATATTA | 0.217 |
| GCTCGTAA | 0.118 |
| GATTGAGA | 0.21 |
| AATGATAC | 0.288 |
| ACACGAAG | 0.269 |
| ATACGGCC | 0.208 |
| CCGGAGCA | -0.291 |
| CGTCATCA | 0.349 |

| Sequence | PBM E-score |
| --- | --- |
| ATACAGTG | 0.011 |
| AAACCGGA | 0.00218 |
| CCACGAAC | 0.338 |
| CGTGCAAA | 0.337 |
| GAGCCTGA | -0.165 |
| ACGAAGAT | 0.284 |
| CCCACGAC | 0.0916 |
| AGGGTAAT | 0.0413 |
| TAAGGAAA | -0.0606 |
| ACGACCAC | 0.131 |
| CTGGCACA | 0.00341 |
| CGTCGTAG | 0.192 |
| AGTATAAC | 0.194 |
| GGCTCTCA | -0.224 |
| ATCGTACA | 0.34 |
| ACACTCAA | 0.123 |
| AATCGAAA | 0.126 |
| ATTCCGAA | 0.0789 |
| ATGTACGA | 0.444 |
| CGTTATCA | 0.205 |
| CTACGATC | 0.195 |
| ATCACTGA | 0.205 |
| GATATCAC | 0.414 |
| CCCTACGA | 0.041 |
| CGTACAAC | 0.276 |

| Sequence | PBM E-score |
| --- | --- |
| AGATCACA | 0.138 |
| CGGGGAGC | -0.00752 |
| GATACGAC | 0.148 |
| CTTACGAA | 0.216 |
| GCTGATCA | 0.139 |
| CGTCATTA | 0.327 |
| ATCACTGC | 0.32 |
| ACTGACAA | 0.129 |
| AATCGTAG | 0.197 |
| AGGTCAGC | -0.0373 |
| ACTCGGAG | -0.00102 |
| CGAAAGGA | 0.191 |
| CTCCCGGA | -0.117 |
| ATCACTTA | 0.355 |
| ATTATGTA | 0.239 |
| GCGACTAC | -0.134 |
| ATTAAGTA | 0.133 |
| CTTATGTC | 0.00318 |
| CGATGACG | 0.136 |
| ATCAGGGC | -0.198 |
| GCTCACTA | 0.0163 |
| CACTTCGA | 0.223 |
